Laboratory results taken from article PMC13494018.
Values without a mark were called inactive. The rule behind the calls is not given here.

biological target: VTCN1, Q7Z7D3
Sequence (Q7Z7D3 whole entry): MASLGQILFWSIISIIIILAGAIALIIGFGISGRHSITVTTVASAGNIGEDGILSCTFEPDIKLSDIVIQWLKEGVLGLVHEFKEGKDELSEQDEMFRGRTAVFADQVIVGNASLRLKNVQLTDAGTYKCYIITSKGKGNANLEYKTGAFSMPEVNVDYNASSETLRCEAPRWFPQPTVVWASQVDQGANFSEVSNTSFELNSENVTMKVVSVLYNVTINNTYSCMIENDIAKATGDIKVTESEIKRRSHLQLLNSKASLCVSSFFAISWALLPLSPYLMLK

| Binder | binding in a display sort |
| --- | --- |
| design_596_3e5f537c-0703-45f0-993f-ff416531349a_1315_dldesign_0_cycle1_af2pred (protein) SITYKNKALAYLEAAKHALEVAKKNVGDLEKVKKAYEQAKKFVEKALEYASKVTPEFLAEAKAESEKILAEMEKVLKEAE | not found |
| design_597_f3dcd2b3-c7aa-4b15-88bc-bbb8d01a18cd_323_dldesign_0_cycle1_af2pred (protein) EEVEKKLKELAEKVKKAKELAEKDPEKGIELAKEAIKEAQKLGKEADEETKKKLAEVAEEAVEVRFEALEKLVKS | not found |
| design_596_3e5f537c-0703-45f0-993f-ff416531349a_1302_dldesign_0_cycle1_af2pred (protein) KEKLIEEAKKEAKEVVEKAKAILKSKAKEGKLEEGIKEAANLLQEFQQKLTEISFENPEVKEDMEKIFKEARDELKAEIEAAKAA | not found |
| design_596_3e5f537c-0703-45f0-993f-ff416531349a_1970_dldesign_0_cycle1_af2pred (protein) DEEEKEKKLEEARKAKDEAEEALDKAMEKASPEEALELLEEYRKVSKEAQKLVKEEGVEGAAEAAKLLKEQKKYFEEKYKEL | not found |
| design_596_3e5f537c-0703-45f0-993f-ff416531349a_642_dldesign_0_cycle1_af2pred (protein) SLEENYELAKRVAEAAKEAGKEAKKAGPELAPIGEKAEKEAKELLKEAELAYKDPSYIPEAGKEAQKALEAKAEADWAIAQYK | not found |
| design_597_f3dcd2b3-c7aa-4b15-88bc-bbb8d01a18cd_98_dldesign_0_cycle1_af2pred (protein) AERVEAAGKIALARIDKAGKGTKEELAVASAQAMALVGVTAGASDEEIDAMVDKVEAAAKGANPVADAKKVLTAAIKELAAK | not found |
| design_597_f3dcd2b3-c7aa-4b15-88bc-bbb8d01a18cd_63_dldesign_0_cycle1_af2pred (protein) GEAKAEELIKKAKEALREFAETGSLEALDKAEEYAEEISKFTPEVRAKAAEELEKVGEEGSPAARAVAKNLADYLK | binds (active) |
| design_596_3e5f537c-0703-45f0-993f-ff416531349a_1299_dldesign_0_cycle1_af2pred (protein) MSKKLTEALSAFNKAAAAAAKLIDEEAKKDPKKAAEVKKLLAKAVYEIDNPEKAAAYLEAAAKAATDAATKAELNAAAAEAKKLGEL | not found |
| design_596_3e5f537c-0703-45f0-993f-ff416531349a_1683_dldesign_0_cycle1_af2pred (protein) EEEKRREAAERLRELAKKALEDVENAPEYLEEAAREAEKVGDYTTAVLLEQLAEDVRKASPEEAVKFVRAGAERALRSAERLL | not found |
| design_596_3e5f537c-0703-45f0-993f-ff416531349a_2102_dldesign_0_cycle1_af2pred (protein) AEAVAEEMLARIEEARDALTAADPTLADIADSIADAAKERMRAAAAEGRAEEVAEVGERAVRTLEHLAKLAK | not found |
| design_596_3e5f537c-0703-45f0-993f-ff416531349a_566_dldesign_0_cycle1_af2pred (protein) DKLVEEAKKAAEEAEKLLDKAIKVSPKAAAEAATAYALYENALSAAESGSATEEEVKAQLEKGKEKLKKAKEIMKKEEEKK | not found |
| design_596_3e5f537c-0703-45f0-993f-ff416531349a_666_dldesign_0_cycle1_af2pred (protein) SEEGKKKVEEAKKRAEKAKKKAKEAIKKSKEEGKAAVYSLLGIAESFKLLAKAMAKTDPEAGKKIKEVAEEAEKKAKELLEEVEK | not found |
| design_596_3e5f537c-0703-45f0-993f-ff416531349a_466_dldesign_0_cycle1_af2pred (protein) EEERTKLIKEASDLRREAIALLREAGKAADPATAGAAVFAIPDLEAFTAAAAAAAKAYPELAATWEAAAAKATASHAAVEKAEKL | not found |
| design_597_f3dcd2b3-c7aa-4b15-88bc-bbb8d01a18cd_601_dldesign_0_cycle1_af2pred (protein) SKAEEKAKELEEKLKKAEELAKKDPKKGAKYAKEIAKEARKAGKETGETEKFAKIADKAYQIAAEAEFKAK | not found |
| design_596_3e5f537c-0703-45f0-993f-ff416531349a_2330_dldesign_0_cycle1_af2pred (protein) EEALKKAEERYEKYGKKALELAEKVGLKEEVEEGIKDPSKMPEVIKKLEELGEENPEVRKDAYLAASYLQRAQQAYETKKKIEAA | not found |
| design_597_f3dcd2b3-c7aa-4b15-88bc-bbb8d01a18cd_362_dldesign_0_cycle1_af2pred (protein) AAEKAKKAADAFRAIAKAAKLALEDPEKGAAAIQAAVDAAKKESPEIAPYVAAVAEEKLAAVKAKLAAAAAA | not found |
| design_596_3e5f537c-0703-45f0-993f-ff416531349a_1329_dldesign_0_cycle1_af2pred (protein) MEASEELRKAIKYARELGEKGTEEHKKLAAEAVFYASSDPEKAIALLKEVAKDPKVKELAEKAIEHIKKLAEL | not found |
| design_596_3e5f537c-0703-45f0-993f-ff416531349a_1686_dldesign_0_cycle1_af2pred (protein) MDEEIKKKAIEIAQKALEAAAEYEAKAIRTGDEESKKKAEELRELAKKIREALKEGNIEEAKKYAEKAKKLIEEA | not found |
| design_596_3e5f537c-0703-45f0-993f-ff416531349a_778_dldesign_0_cycle1_af2pred (protein) AAAEEEKEQKEKLEEVKELAKKMVEEVKEYAKKTTVEEAKKYLDEKKKELFKYAREKVGYEGVEEAVEAYGEARTAILKLEKN | not found |

| Binder | binding in a display sort |
| --- | --- |
| design_596_3e5f537c-0703-45f0-993f-ff416531349a_512_dldesign_0_cycle1_af2pred (protein) DADTIRAASKALKAAGKDPKTAPLAKEAKEALFKGLEYENKDPKKAAEYYKKAAELLRKLAEKAEAKEELLKVAEELEKKAEELKKK | not found |
| design_596_3e5f537c-0703-45f0-993f-ff416531349a_2087_dldesign_0_cycle1_af2pred (protein) MAEKLVEKAKAEMKKLVEEAKKGNPEEARKIRKEIIEKGKKALEEADTEEKKKAAEEIKKIAYKAVEEVLEAYGELLVK | not found |
| design_596_3e5f537c-0703-45f0-993f-ff416531349a_2079_dldesign_0_cycle1_af2pred (protein) MEKEELQRRLKETAEKLAEKHPEAAPAARLVIRVGEKANAEEVRKLLELTEKALGENWKEYAAEATEYAVEIEADILVKELK | not found |
| design_596_3e5f537c-0703-45f0-993f-ff416531349a_2018_dldesign_0_cycle1_af2pred (protein) AAEKKAKAEAKKIVEEAAKIAKEKGYDEGMKYAYKASKELAEKYGKEYGAKAFEEAVDAIGDELAKKVKE | not found |
| design_596_3e5f537c-0703-45f0-993f-ff416531349a_2320_dldesign_0_cycle1_af2pred (protein) KKVEELKKKMLEELEKIIEIAKTLPPEEAERLITFAKAARERGEKKGVRGLAKAALNVAFEASKYEETKEAAEKLEELANEIIKLT | not found |
| design_596_3e5f537c-0703-45f0-993f-ff416531349a_1563_dldesign_0_cycle1_af2pred (protein) AEKHLKEAKKLAEEAKKLAEEAEKDPSTAPEKAKKAEEAARKAREEAKKAAEADPSVAPEAAKAAQEAYEARAVAEAVANRYLK | not found |
| design_596_3e5f537c-0703-45f0-993f-ff416531349a_1052_dldesign_0_cycle1_af2pred (protein) GEEKLKEAKKEAEKKLEELKKKGKEVGPEAVKIVEKAKERIEKKYKEAEKMKNKEAGALSFEEFAKDAIEAAKKQIEKLAKEKA | not found |
| design_596_3e5f537c-0703-45f0-993f-ff416531349a_1289_dldesign_0_cycle1_af2pred (protein) MNDALAAESYGEGLVEDAEKEAKEAIEKGASPEELKKVAKKARERAERVRRYAERRAKEAENSEEVLAAGEKAVKKLEEIAKELEKAA | not found |
| design_597_f3dcd2b3-c7aa-4b15-88bc-bbb8d01a18cd_570_dldesign_0_cycle1_af2pred (protein) NAIKKEVEEHLAKAEEYTAKAIETASDPEKFKEYFEKMREEFGKALKAAKADPELKKLAEDKLMEAQMKVTEAKGEAARKKNN | not found |
| design_597_f3dcd2b3-c7aa-4b15-88bc-bbb8d01a18cd_430_dldesign_0_cycle1_af2pred (protein) AVKEKLERAKKYAEETKKLAKELKKNPKFKKTAEEIEKEAEKVLEEAKKAAEKGDAEAVGEKATELRVLKTAAEQLLKAAK | not found |
| design_596_3e5f537c-0703-45f0-993f-ff416531349a_508_dldesign_0_cycle1_af2pred (protein) KEKIQKEGLKEIEKIAEEGIKEAKKYAEEGKYEEAKKIAKEALEKMREKAKELGEKVGEEAQKQGAKIIQKAREELSEYVQKAKLKK | not found |
| design_596_3e5f537c-0703-45f0-993f-ff416531349a_1819_dldesign_0_cycle1_af2pred (protein) HAATVKAVAAEAKELAEEKIKAMKENAKDEEGIKLAVNSMKRFADNDAKLGPEAGAAAKAEYEKVEKAAKEIIKEAKA | not found |
| design_596_3e5f537c-0703-45f0-993f-ff416531349a_988_dldesign_0_cycle1_af2pred (protein) VEKVAKEAKKAAKEARKEAKKTKDGKAAQELLEAASEAEGYAILAEKDPKYAPKAKEAAKKAKELVEKVKKE | not found |
| design_597_f3dcd2b3-c7aa-4b15-88bc-bbb8d01a18cd_271_dldesign_0_cycle1_af2pred (protein) DEAKKKAAEELAEAYEYVAEALALGKKTNEEAKKLAKEAKEEFKKYRDKAKALYKAGNYEEAYKEAKKAYEESKKKLEEIKKIAE | not found |
| design_596_3e5f537c-0703-45f0-993f-ff416531349a_2235_dldesign_0_cycle1_af2pred (protein) GLYEEAKKEAKEAFSYGIAYLSAVSAKDPSLAPEAEKELEEAFEKVEKALKDAKSGKNPEKALKEIKEIRDEWKEKLKEARA | not found |
| design_596_3e5f537c-0703-45f0-993f-ff416531349a_533_dldesign_0_cycle1_af2pred (protein) SAITEQNKKEALAERAKHVGEAAVKQAKAHAGDVAYIEKLQKQALEAGKKANEEGKKAAEAAAKEIAKIAAQAKAAK | not found |
| design_596_3e5f537c-0703-45f0-993f-ff416531349a_2173_dldesign_0_cycle1_af2pred (protein) SELKDLLSEAERARHKAEAIATRAKELAKYDPKEAKKIADEAKKVAEEAKKAAELAEKDPEKGKEAIKKVKEKVKKLEKKVKALEKKV | not found |
| design_597_f3dcd2b3-c7aa-4b15-88bc-bbb8d01a18cd_135_dldesign_0_cycle1_af2pred (protein) MLTVMQAADIIIDKGAEEAKKAMVETALDVAKKYGIEAGRKAARTLSRIFKNAYGEEEGKEAEKEVLEALEKLEKE | not found |
| design_596_3e5f537c-0703-45f0-993f-ff416531349a_2108_dldesign_0_cycle1_af2pred (protein) DAVKKAAEEGKERVRRRAEREKKRVTPEARPEIEKAEEKGVKKVEEAAKGTVKEVANAAQEGITEVIEVGAENKIKA | not found |
